Laboratory results taken from PubChem BioAssay (NCI).
Compounds without any hit were thinned out: in the full panel of roughly 83,000, 20% have a hit.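 48-hour exposure, single concentration, 96-well plates; percent growth endpoint where 0 means no net growth. Active: below 10.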 A number with no mark means an inactive call. Calls of active or inactive are those of the source.

What follows are molecules tested on MDA-MB-468 breast (assay: NCI-60 one-dose screen, 48 h (100 = growth as untreated, 0 = no growth, -100 = all killed)). Details: 10 µM unless noted.

Compound | growth
O=C1/C(=C/c2ccc(F)c(F)c2)CN(C(=O)C(Cl)Cl)C/C1=C\c1ccc(F)c(F)c1 | -58.2% (active)
CN(C)CCC1(c2ccccc2)CCN(C)C1=O (stereo not given) | 94.7%
O=S(=O)(NCCCNc1nccc(-c2c(-c3ccc(F)c(O)c3)nc3occn23)n1)c1ccccc1 | 94.8%
N#Cc1c(NC(=O)c2ccccc2C(F)(F)F)sc2c1CCC(=O)C2 | -0.286% (active)
COc1ccc(-c2nc(SCC(=O)c3ccc(Br)cc3)[nH]c(=O)c2C#N)cc1 | 100%
O=c1c2cc(C(F)(F)F)ccc2sc2c(NCCCNCCO)nc3ccccc3c12 | -74.3% (active)
O=c1c2cc(F)ccc2sc2c(NCCCNCCO)nc3ccc(F)cc3c12 | 39.7%
Cc1nc2oc3ccccc3c(=O)c2cc1C(=O)NCc1ccccc1 | 89.2%
O=C(NCCCl)Nc1nccnc1OCc1ccc(F)cc1 | 102%
CN(C)S(=O)(=O)c1ccc(S(=O)(=O)Nc2cccc(Cl)c2N2CCCCC2)cc1 | 67.8%
O=C1/C(=C/c2ccccc2)CN(C(=O)C(Cl)Cl)C/C1=C\c1ccccc1 | -32.8% (active)
O=C(N=Nc1c(O)[nH]c2ccccc12)Nc1ccc(Cl)cc1 | 81.7%
CC(Cl)(CCl)CS(=O)(=O)c1ccc(Cl)cc1 (stereo not given) | 104%
CN(C)CCN(C)CC(C)(C)C(=O)/C=C/c1ccc(Cl)cc1 | -46.2% (active)
C=C1C(=O)O[C@H]2[C@H]1CC/C(COC(=O)NCCc1c[nH]c3ccc(Cl)cc13)=C\CC[C@@]1(C)O[C@@H]21 | -59% (active)
Nc1n[nH]c2ccc([C@@H]3Nc4c(F)cc5[nH]ncc5c4[C@H]4C5CCC(C5)[C@@H]34)cc12 (stereo not given in full) | -4.88% (active)
N#Cc1c(N)nc2c(C#N)c(NC(=O)c3ccccc3)nn2c1-c1ccccc1 | 94.1%
N#Cc1c(-c2ccc(Cl)cc2)nc(NN=Cc2ccco2)nc1N1CCOCC1 | 30.9%
N#CCC1=NC(c2cccs2)=Nc2ccccc2S1 | 82.2%
COc1ccc(/C=C/C(=O)c2ccc(O)c(CN3CCN(c4cc5c(cc4F)c(=O)c(C(=O)O)cn5C4CC4)CC3)c2)cc1 | 3.04% (active)

Compound | growth
CN(C)c1ccc(/C=C/c2sc3ccc4ccccc4c3[n+]2C)cc1 | -86.4% (active)
COc1ccc(OC)c(/C=C/C(=O)N/N=C/c2ccccc2)c1 | 28.1%
Cc1cnc(C(=O)NNc2nc3sc4c(c3c(=O)[nH]2)C(C)CCC4)cn1 (stereo not given) | -10.4% (active)
CN1CCN(CC#CCn2c3c(c4ccccc42)C[C@]2(C)[C@H]4CC=C5[C@@H]6CC(C)(C)CC[C@]6(C(=O)N6CCOCC6)CC[C@@]5(C)[C@]4(C)CC[C@H]2C3(C)C)CC1 | 79.4%
O=C(/C=C/c1cccnc1)c1ccccc1 | 99.2%
COc1c(C)c2c(c(O)c1C/C=C(\C)CCC(=O)OCCN1CCOCC1)C(=O)OC2 | 32.6%
O=c1ncc(-c2ccc(C(F)(F)F)cc2)c(NC2CCCCCC2)[nH]1 | 11.8%
Nc1ncc(-c2ccc3ncnc(N4CCc5cc(F)c(Cl)cc54)c3c2)cc1CO | -39.8% (active)
CCN(CC)CCCNc1ccc(Nc2ccc(OC)cc2)cc1 | 78.8%
COc1cc(OC)cc(-c2cc(-c3c[nH]c4ccccc34)nc(-c3c[nH]c4ccccc34)c2C#N)c1 | 92.2%
Cc1ccc(C(=O)Nc2cccc(C#Cc3cccc4[nH]nc(N)c34)c2)cc1C(F)(F)F | 95.6%
OCCOCCN(Cc1ccccn1)Cc1cc(I)cc(I)c1O | 88%
COc1ccc(-c2[nH][nH]c(=O)c2-c2nc3ccccc3s2)cc1 | 119%
c1ccc(-c2nnn(-c3ccccc3)n2)cc1 | 111%
Cc1nnc2c3nnc(-c4ccc(Cl)cc4)n3c3ccccc3n12 | 100%
COc1cc2cn3c4ccc(O)cc4[nH]c(=O)c3c2cc1OC | -27.4% (active)
CCOC(=O)c1c(C)nc2c(c1N)/C(=C/c1cc(OC)c(OC)c(OC)c1)C(=O)N2c1ccc(OC)cc1 | 56%
Cc1ccc(S(=O)(=O)NC(=O)NCCSSCCNC(=O)NS(=O)(=O)c2ccc(C)cc2)cc1 | 97.6%
Cc1cnc(N)nc1OCC(C)(C)CNC(=O)c1cccc(-c2ccc(S(=O)(=O)Nc3ccc4c(c3)N(C(=O)C3CC3)CCC4)cc2)c1 | 22.6%
CCCCCCCCCC[N+](C)(C)N | 55.1%
